Screen size: about 290,000 compounds; about 3,100 (1.1%) were called active. No stated cut-off is given here; in the data, active means inhibition above about 16% (passing the limit was not always enough); inactive means the rest. The sample as a whole holds a higher share of actives than the screen did.
Biological target: Neuropeptides B/W receptor type 1 (Homo sapiens) (UniProt P48145)
Experiment: blockers of human neuropeptide B/W receptor 1 – cell-based, fluorescence, single concentration, primary screen (AID 1861);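 further: cells stimulated with the agonist NPW; 0% = agonist with vehicle and 100% = vehicle without agonist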
Conditions: GPR7-expressing cells, fluorescence antagonist assay; at 4.4 µM; stronger effect = higher value

Chain of Neuropeptides B/W receptor type 1 (Homo sapiens) (P48145 whole entry, looked up): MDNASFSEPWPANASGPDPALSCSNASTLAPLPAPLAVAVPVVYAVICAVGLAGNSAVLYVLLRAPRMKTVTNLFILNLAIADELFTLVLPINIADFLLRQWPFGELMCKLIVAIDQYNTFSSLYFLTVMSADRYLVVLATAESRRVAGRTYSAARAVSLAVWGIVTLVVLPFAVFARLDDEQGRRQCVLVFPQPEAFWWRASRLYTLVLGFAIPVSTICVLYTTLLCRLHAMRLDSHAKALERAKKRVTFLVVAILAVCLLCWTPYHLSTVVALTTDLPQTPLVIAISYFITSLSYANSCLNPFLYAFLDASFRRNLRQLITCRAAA

SMILES	inhibition
CCOc1ccc(C(CC(=O)O)NC(=O)Cc2ccccc2)cc1OC (configuration not stated)	-15.8% (inactive)
Cn1c(=O)[nH]c(=O)c2c1nc(N(CCO)Cc1ccccc1)n2Cc1ccccc1Cl	27.1% (active)
O=C(NCc1ccc2c(c1)OCO2)c1cc(F)c(F)cc1Cl	-4.33% (inactive)
COc1cccc(CNC(=O)COc2cc(O)c3c(c2)OC(C)(C)CC3=O)c1	1.6% (inactive)
O=C(CN1C(=O)NC2(CCCC2)C1=O)Nc1ccc(F)c(F)c1F	11.1% (inactive)
O=C(Cn1nc(CNc2ccc(Cl)cc2)[n+]2c1CCCCC2)c1ccc(Cl)cc1	-3.46% (inactive)
CN(Cc1ccccc1)C(=O)c1ccc(NC2=NC3CS(=O)(=O)CC3S2)cc1 (configuration not stated)	-12.5% (inactive)
CC(C)OC(=O)CN1C(=O)C(=O)c2ccccc21	-2.31% (inactive)
CC(NS(=O)(=O)c1ccc(Br)cc1)C(=O)NCC1CCCO1 (configuration not stated)	-6% (inactive)
O=C(CSc1nnnn1-c1ccccc1)NCc1ccco1	-5.34% (inactive)
Cc1ccccc1/C=C\c1nc(O)c([N+](=O)[O-])c(=O)[nH]1	-0.51% (inactive)
Cc1ccc(NC(=O)CSc2nc(CSc3ccc(C)cc3)cc(=O)[nH]2)cc1	-13.7% (inactive)
COc1ccc([N+](=O)[O-])cc1N(CC(O)CN(CC(C)C)CC(C)C)S(=O)(=O)c1ccc(C)cc1 (configuration not stated)	21.7% (active)
CN(CC(=O)Nc1ccccc1C(F)(F)F)C(=O)Cc1ccccc1F	-10.8% (inactive)
CN(C)c1nc(=Nc2cccc(Cl)c2)ss1	-8.61% (inactive)
CCCCOC(=O)Cn1c(=N)n(CCN(CC)CC)c2ccccc21	2.44% (inactive)
COc1ccc(NC(=O)CSCc2ccc([N+](=O)[O-])cc2)cc1OC	-12% (inactive)
Cc1cc(-c2ccccc2)n2nc(C)c(-c3ccccc3)c2n1	-10.5% (inactive)
O=c1c([N+](=O)[O-])cc(C(F)(F)F)cn1Cc1cccc(Cl)c1	1% (inactive)
COc1ccc(CN(C)C(=O)Cc2ccsc2)c(OC)c1OC	8.02% (inactive)
Nc1cccc2c1C(=O)N(Cc1nnc(-c3ccccc3Br)o1)C2=O	-16% (inactive)
COc1ccc(C(C(=O)NC2CCCCC2)N(C(=O)Cc2c[nH]c3ccccc23)c2ccccc2)cc1OC (configuration not stated)	-5.99% (inactive)
COc1ccccc1C(=O)COC(=O)CNS(=O)(=O)c1ccc(NC(C)=O)cc1	11.2% (inactive)

SMILES	inhibition
CCOc1ccc(-n2c(SCC(=O)Nc3cc(C(=O)O)ccc3Cl)nc3ccccc3c2=O)cc1	2.21% (inactive)
COc1ccc(NC(=O)/C(Cl)=C(/Cl)S(=O)Cc2ccc(C)cc2)cn1 (configuration not stated)	57.6% (active)
COc1ccccc1N1CCN(c2ncnc3sc(C)c(-c4ccccc4)c23)CC1	27% (active)
Cc1cccc(NC(=O)c2cccc(C(=O)Nc3cccc(C)c3C)n2)c1C	36.1% (active)
COc1ccc(S(=O)(=O)Nc2ccc(S(=O)(=O)N3CCCCC3)cc2)cc1OC	-7.42% (inactive)
S=C(NCCC1=CCCCC1)Nc1ccccc1	8.55% (inactive)
CS(=O)(=O)N1CCc2nc(-c3ccccc3)sc2C1	-4.29% (inactive)
O=C(NCCCN1CCN(c2ccc(F)cc2)CC1)Nc1ccc([N+](=O)[O-])cc1	25.5% (active)
CCOC(=O)C1=C(C)NC(=S)NC1c1cccs1 (configuration not stated)	-3.11% (inactive)
CCC1C(=O)NCCN1C(=O)c1ccc2nc(Cc3ccc(OC)cc3)oc2c1 (configuration not stated)	10.3% (inactive)
CN(C)CCNc1ccc(-c2n[nH]c(=O)c3ccccc23)cc1[N+](=O)[O-]	-19.5% (inactive)
CC(CCc1ccccc1)NC(=O)COC(=O)c1ccc(F)cc1 (configuration not stated)	-18.2% (inactive)
CCOc1ccc(OCc2ccc(C(=O)Nc3cccc(C)n3)o2)cc1	-9.15% (inactive)
Cc1cccc(NC(=O)c2nc(S(=O)(=O)Cc3ccccc3)ncc2Cl)c1	9.7% (inactive)
O=C(CCCN1CCc2[nH]c3ccc(F)cc3c2C1)c1ccc(F)cc1	33.9% (active)
COC(=O)c1cc(N2CCNCC2)nc2ccccc12	1.6% (inactive)
CC(C)OC(=O)CN1C(=O)c2ccccc2C1=O	20.4% (active)
CCOC(=O)C1CN(S(=O)(=O)c2ccc(F)cc2)C1	-9.92% (inactive)
COc1ccc(S(=O)(=O)n2cnc3ccccc32)c(C)c1	-5.76% (inactive)
COc1ccc(NC(=O)CCCC2CCCCC2)c(OC)c1	14.9% (inactive)
Cc1cc(C)nc(N/N=C/c2ccc([N+](=O)[O-])o2)n1	-3.49% (inactive)
Cc1cc(C)cc(N(CC(=O)NC2CCCC2)C(=O)CCC(=O)Nc2nccs2)c1	4.8% (inactive)
O=C(NCCCNc1ccc([N+](=O)[O-])cc1Cl)c1ccccc1F	5.46% (inactive)

SMILES	inhibition
Cc1cccc(NC(=O)C(C)SCc2ccccc2)c1 (configuration not stated)	-8.07% (inactive)
COc1ccccc1N(CC(=O)N/N=C(\C)c1ccccc1O)S(=O)(=O)c1ccc(C)cc1	-9.35% (inactive)
O=C1c2ccccc2C(Nc2ccc3c(c2)OCCO3)N1Cc1ccco1 (configuration not stated)	17.6% (active)
O=C(OCN1C(=O)c2ccccc2C1=O)/C(=C\c1ccco1)NC(=O)c1ccccc1	19% (active)
CC(=O)NCCC(=O)Nc1cc(S(=O)(=O)N2CCCCC2)ccc1Oc1cccc(C)c1	9.48% (inactive)
CN(C)c1ccc(Nc2c3c4c(cccc4n(C)c2=O)C(=O)c2ccccc2-3)cc1	-1.09% (inactive)
CC(NCc1ccccc1OC1CCCC1)c1ccccc1 (configuration not stated)	30.2% (active)
CC(C)(C)C(=O)CN1C2=NCCN2c2ccccc21	-10.1% (inactive)
COc1cc(OC)c(-n2cc(-c3ccc(Cl)cc3)[nH]c2=O)cc1Cl	64.5% (active)
O=C(Nc1nc2ccc([N+](=O)[O-])cc2s1)c1ccc(S(=O)(=O)N2CCCc3ccccc32)cc1	-16.1% (inactive)
CC1C(=O)Nc2ccccc2N1C(=O)c1c(F)cccc1F (configuration not stated)	-14.5% (inactive)
COc1ccc(CC(NC(C)=O)C(=O)NC2CCN(C(=O)c3ccc(OC)c(OC)c3)CC2)cc1OC (configuration not stated)	1.05% (inactive)
CN(C)S(=O)(=O)c1ccc(C(=O)NCCN=C2NS(=O)(=O)c3ccccc32)cc1	-2.36% (inactive)
CC1(C)CC(N2CCN(C(c3ccccc3)c3ccccc3)CC2)=CC(=[N+]2CCCCC2)C1	66% (active)
COc1cc(C(=O)NCc2cc3cc(Cl)ccc3n2C)cc(OC)c1OC	-5.99% (inactive)
COc1ccc(NC(=O)c2cc(-c3ccc(C)cc3)on2)cc1	-12.6% (inactive)
CCOc1ccc(N=C2SC(C(=O)O)CC(=O)N2C)cc1 (configuration not stated)	-6.69% (inactive)
Cc1nn(-c2ccccc2)c2c1c(C)c(CCC(=O)NCC1CCCO1)c(=O)n2C (configuration not stated)	-15.7% (inactive)
COc1cccc(CNc2nc(C(F)(F)F)nc3ccccc23)c1	-8.14% (inactive)
C[C@H](NC(=O)C1CC(=O)N(c2ccc3c(c2)OCO3)C1)C(=O)NCc1ccco1 (some centres not stated)	1.22% (inactive)
Cc1ccc(O)c(NC(=S)NC(=O)COc2ccc(Br)cc2)c1	89.1% (active)
CC(C)N1CCC(NC(=O)Nc2ccccc2)CC1	-11.8% (inactive)
CCC1=Nc2cc(C(=O)NCCCN3CCOCC3)ccc2Sc2ccc(Br)cc21	0.03% (inactive)

SMILES	inhibition
CC(=O)Nc1cccc(Nc2nc(-c3cccs3)nc3ccccc23)c1	-8.63% (inactive)
C=CCNC(=O)COC(=O)c1ccccc1C(=O)N(C)C1CCCCC1	23.4% (active)
Cc1ccc(NC(=S)N(CCCN2CCC(C)CC2)Cc2ccco2)cc1	26.8% (active)
CCc1ccccc1NC(=O)c1ccc2snnc2c1	4.67% (inactive)
Cc1nn(Cc2ccccc2)c(Cl)c1C(=O)OC1CCOC1=O (configuration not stated)	-6.27% (inactive)
O=C(NCCc1c[nH]c2ccccc12)C1CCN(Cc2ccc(Br)cc2)CC1	6.85% (inactive)
COc1ccc(C2Nc3ccccc3C(=O)N2c2ccc(F)cc2)cc1Cn1nnc2ccccc21 (configuration not stated)	-1.83% (inactive)
Cc1ccc2c(=O)oc(N(C)C)nc2c1	9.69% (inactive)
CC(C)NC(=S)N1CCN(C(c2ccccc2)c2ccccc2)CC1	-13.9% (inactive)
Cc1cc(C)cc(NC(=O)C2CCCN(S(=O)(=O)c3ccc4[nH]c(=O)ccc4c3)C2)c1 (configuration not stated)	-6.12% (inactive)
Cc1ccc(-c2c[n+](CC(=O)Nc3ccccc3)c3n2CCC3)cc1	-3.52% (inactive)
CCCOc1ccccc1C1CC(=O)Nc2cc3c(cc21)OCO3 (configuration not stated)	23.7% (active)
Cc1ccc2[nH]cc(CCNC(=O)c3ccc([N+](=O)[O-])cc3)c2c1	25% (active)
COc1cccc2cc(C(N)=O)/c(=N\NC(=O)c3ccccc3)oc12	20.9% (inactive)
O=C(/C=C/c1cccc([N+](=O)[O-])c1)N1CCN(Cc2ccccc2)CC1	33.7% (inactive)
COc1ccc(C2CC(c3ccccc3)Nc3ncnn32)cc1 (configuration not stated)	12.2% (inactive)
Cc1ccc(O)c(NC(=O)COc2cc(C)ccc2C)c1	10.6% (inactive)
CCc1ccc(NC(=O)Cn2nnc(C(=O)NCc3ccc(OC)cc3)c2N)cc1	-9.93% (inactive)
O=C1CN(C(=O)c2ccccc2F)C(c2ccc(F)cc2)c2cc(F)ccc2N1 (configuration not stated)	-1.3% (inactive)
COc1ccccc1CNC(=O)c1ccc(N(C)S(=O)(=O)c2ccc(C)cc2)cc1	-3.56% (inactive)
Cc1cc(-n2nc(C)cc2C)n2nc(C)c(-c3ccccc3)c2n1	-6.35% (inactive)
COc1ccc(C(C(O)C(=O)c2c[nH]c3ccccc23)N2CCN(c3ccccc3)CC2)cc1 (configuration not stated)	25.7% (active)
Cc1cccc(N2CCN(C(=O)c3cc4c(=O)[nH]c5ccccc5c4n3C)CC2)c1C	-11.3% (inactive)
